Most compounds without a hit are left out; they make up all but 27% or so of the library.
CYP2C19 inh: inhibitors of human CYP2C19. P33261. CYP2C19 Supersomes, luciferin-H EGE luminescence, 30 min. inhibition, % at 5 µM. 96,000 compounds, 21% hits;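 active = CYP2C19 inhibition above a set limit at 5 µM in the primary screen, cut at about 50% in these data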;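 also: plate controls were negative control wells for no effect and 2.5 mM tranylcypromine positive control for full effect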
Target sequence (P33261 whole entry, looked up): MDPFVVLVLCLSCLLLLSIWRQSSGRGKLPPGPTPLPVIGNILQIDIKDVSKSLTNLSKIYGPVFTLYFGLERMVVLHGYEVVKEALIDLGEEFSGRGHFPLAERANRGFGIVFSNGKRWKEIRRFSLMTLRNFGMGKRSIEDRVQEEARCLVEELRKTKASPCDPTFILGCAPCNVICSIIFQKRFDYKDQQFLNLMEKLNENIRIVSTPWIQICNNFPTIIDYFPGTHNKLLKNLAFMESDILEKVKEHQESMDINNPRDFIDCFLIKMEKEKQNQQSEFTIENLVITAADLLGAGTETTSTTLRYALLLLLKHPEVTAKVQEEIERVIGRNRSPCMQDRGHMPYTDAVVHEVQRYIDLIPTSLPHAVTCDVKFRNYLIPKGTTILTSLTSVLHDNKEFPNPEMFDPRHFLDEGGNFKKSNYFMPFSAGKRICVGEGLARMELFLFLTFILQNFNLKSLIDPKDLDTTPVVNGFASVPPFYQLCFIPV
sEH inh: inhibitors of human soluble epoxide hydrolase | P34913 | recombinant human sEH enzymatic activity assay | inhibition, % at 2 µM | 91,000 compounds, 0.34% hits | AID 707; in the data active = inhibition above about 80%
CYP2C9 inhib: blocks human cytochrome P450 2C9 | 96,000 compounds, 20% hits | AID 777 | P11712 | CYP2C9 Supersomes, luciferin-H conversion, luminescence | inhibition, % at 5 µM;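 active = blocking of liver enzyme CYP2C9 beyond about 50% at 5 µM, limit read from the data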
CYP2C19 act: increases human CYP2C19 enzyme activity. P33261. recombinant CYP2C19, luciferin-H EGE luminescence; active compounds read high; 0 = fully inhibited enzyme, 1 = untreated enzyme. activation factor at 5 µM. 96,000 tested, under 10 active;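 active = activation factor of at least 2 at 5 µM in the primary screen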;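 also: 0 = wells with 2.5 mM tranylcypromine and 1 = vehicle-only wells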
sEH activator: increases human soluble epoxide hydrolase activity; P34913; purified human sEH enzymatic activity, activator screen; activation, % at 2 µM; 91,000 compounds, 0.04% hits; AID 717; in the data active = activation above about 37%
CYP2C9 activ: increases human cytochrome P450 2C9 activity | 96,000 compounds, 1.4% hits | recombinant CYP2C9, luciferin-H conversion, luminescence; active compounds read high; factor 1 = untreated enzyme, 0 = blocked | activation factor at 5 µM;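 active = activation factor of 2 or more for CYP2C9 at a 5 µM dose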;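 also: 0 = sulfaphenazole-blocked wells and 1 = vehicle-only wells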
Starred values were filed as active, the others as inactive; x = no result given.

SMILES	CYP2C19 inh	sEH inh	CYP2C9 inhib	CYP2C19 act	sEH activator	CYP2C9 activ
COCCOC(=O)c1c(C)n(C)c2ccc(OC(=O)N(C)C)cc12	27	-3	54*	0.7	5	0.5
CCCCCCn1c(O)c(C=NC2CCCCC2N)c(=O)[nH]c1=O (stereo unspecified)	7	8	52*	0.9	-9	0.5
COc1ccc(Cn2c(O)c(C=NCCCn3ccnc3)c(=O)[nH]c2=O)cc1	5	-7	63*	1	11	0.4
O=C(Cn1nc(Cc2cccnc2)c2ccccc2c1=O)N1CCC2(CC1)OCCO2	22	x	80*	0.8	x	0.2
CC(C)(C)NC(=O)Cn1cc(C(=O)c2ccccc2F)c2ccccc21	38	13	38	0.6	-11	0.6
Cc1c(N=Cc2c(O)n(CCc3ccc(F)cc3)c(=O)[nH]c2=O)c(=O)n(-c2ccccc2)n1C	5	10	18	0.9	-10	0.8
CCN1/C(=C\C=C\C2=[N+](CC)c3ccccc3C2(C)C)C(C)(C)c2ccccc21	92*	-4	69*	0.1	6	0.3
CCS(=O)(=O)N1CCCC(C(=O)N2CCC3(CC2)OCCO3)C1 (stereo unspecified)	58*	-2	15	0.4	4	0.9
CC(=NCc1cccnc1)c1c(O)n(-c2ccccc2C)c(=O)[nH]c1=O	84*	5	60*	0.2	-4	0.4
COc1ccc2c(c1)c(C(=O)O)c(C)n2CC(C)C	85*	-11	6	0.2	12	0.9
CC(Cc1ccccc1)[n+]1cc(/N=C(\[O-])Nc2ccccc2)on1 (stereo unspecified)	31	12	72*	0.7	-10	0.3
CC12CN3CC(C)(CN(C1)C31CCSCC1)C2=O	-3	-4	-2	1	4	1
COc1ccc(N=C(C)c2c(O)n(C3CCCCC3)c(=O)[nH]c2=O)c(OC)c1	8	13	6	0.9	-15	0.9
Cc1sc2c(c1C)C(c1ccc(C(C)(C)C)cc1)=NCC(=O)N2CC(=O)Nc1nccs1	10	3	28	0.9	-1	0.7
CCC(=O)c1cn(Cc2ccc(C#N)cc2)c2ccccc12	39	-6	44	0.6	4	0.6
CCOc1ccc(CC2C(=O)NC(=O)N(c3ccc(CC)cc3)C2=O)cc1 (stereo unspecified)	39	5	67*	0.6	-4	0.3
CCOC(=O)c1c(C)n(Cc2ccco2)c2c1cc(O)c1ccccc12	-2	-7	82*	1	9	0.2
COC(=O)C(O)(c1cn(C)c2ccccc12)C(F)(F)F (stereo unspecified)	6	-8	-180	0.9	8	2.8*
Cc1nc2cc(C(F)(F)F)ccc2n1C1CCN(Cc2nnnn2Cc2ccc3c(c2)OCO3)CC1	57*	0	92*	0.4	-2	0.1
CN(C)C1=NP(N(C)C)(N(C)C)=NC(c2ccccc2)=N1	3	3	-4	1	-3	1
Cc1c(C(=O)N2CCC3(CC2)OCCO3)oc2ccccc12	98*	9	-13	0	-6	1.1
Cc1nonc1-c1nc(-c2nonc2N)n[nH]1	-4	8	7	1	-6	0.9
COCc1cc(C2SCC(=O)Nc3c2c(=O)[nH]n3C(C)C)ccc1OC (stereo unspecified)	12	-4	-4	0.9	4	1
Cc1ccc2c(c1)C(c1ccccc1)NCC(=O)N2 (stereo unspecified)	-6	-4	-6	1.1	3	1.1
CCOC(=O)c1c(C)n(Cc2ccccc2)c2ccc(OCC(O)Cn3nc(C)nc3C)cc12 (stereo unspecified)	54*	x	62*	0.5	x	0.4
SMILES	CYP2C19 inh	sEH inh	CYP2C9 inhib	CYP2C19 act	sEH activator	CYP2C9 activ
Cc1nc2ccc(Cl)cn2c1P(=S)(N1CCOCC1)N1CCOCC1	5	x	15	1	x	0.8
Cc1ccc(S(=O)(=O)N(C)CCCC(=O)N2CCN(c3ccccn3)CC2)cc1	52*	-14	33	0.5	16	0.7
O=C1C2CCCN2C(c2cccnc2)N1c1cccc(Cl)c1 (stereo unspecified)	16	1	15	0.8	-3	0.9
CCCNC(=O)N1C2CCC1CC(O)(c1cccnc1)C2 (stereo unspecified)	-10	x	4	1.1	x	1
COc1ccc(OC)c(N2C(=O)NC(=O)C(CCc3ccncc3)(CCc3ccncc3)C2=O)c1	x	-7	x	x	6	x
Oc1cccc(/C=N/NP(=S)(c2ccccc2)c2ccccc2)c1	94*	5	99*	0.1	-4	0
CCCC/C(=N\O)c1c[nH]c2ccccc12	69*	3	28	0.3	-1	0.7
Cn1nc(N)c2c1N=P(N1CCOCC1)(N1CCOCC1)N=C2c1ccccc1	6	5	2	0.9	-5	1
Cn1cccc1CNCCc1ccccc1F	34	2	-1	0.7	-3	1
CC(C)=CCC12CN3CCN(CC(C3)C1=O)C2	0	1	-2	1	0	1
CC(=NCc1cccnc1)c1c(O)n(C2CCCCC2)c(=O)[nH]c1=O	99*	12	51*	0	-10	0.5
CCC(C)N1C(=O)NC(=O)C2(Cc3cc(C)ccc3N(C)C2)C1=O (stereo unspecified)	89*	x	70*	0.1	x	0.3
Cc1ccc2c(c1)CC1(CN2C)C(=O)NC(=O)N(C(C)C)C1=O (stereo unspecified)	82*	6	30	0.2	-3	0.7
O=C(c1ccc(CS(=O)(=O)c2ccc(Br)cc2)o1)N1CCC2(CC1)OCCO2	42	-10	54*	0.6	11	0.5
CCCCOC(=O)C1=C(N)OC2=C(C(=O)CCC2)[C@]12C(=O)N(C)c1ccccc12	42	x	23	0.6	x	0.8
CCOc1ccccc1-n1c(O)c(C=NCCCN(CC)CC)c(=O)[nH]c1=O	0	-11	-2	1	9	1
NC1CCCCC1N=Cc1c(O)n(Cc2ccc(F)cc2)c(=O)[nH]c1=O (stereo unspecified)	12	2	76*	0.9	-3	0.2
O=c1c2ccccc2nc(-c2ccoc2)n1-c1ccccc1Cl	37	0	42	0.6	1	0.6
CCOC(=O)N1CCC(NC(=O)CCc2nc(C3=CCN(C)CC3)no2)CC1	1	-1	2	1	2	1
CCCCn1c(O)c(C(C)=NCc2cc(OC)cc(OC)c2)c(=O)[nH]c1=O	87*	12	98*	0.1	-11	0
Nc1ccc(S(=O)(=O)N2CCCCC2c2cccnc2)cc1 (stereo unspecified)	31	3	0	0.7	-4	1
O=c1[nH]c(=O)n(CCc2ccc(F)cc2)c(O)c1C=NCCCn1ccnc1	47	x	68*	0.5	x	0.3
